Test results reported in PubChem BioAssay (NCI).
The panel holds about 83,000 compounds, 20% with a hit somewhere; the sample as a whole holds those more often.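 Cells were grown in 96-well plates and exposed to the test compound at a single concentration for 48 hours; results are reported as percent growth, with values below 10 considered active.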 A number with no mark means an inactive call. Calls of active or inactive are those of the source.

These molecules were tested on OVCAR-4 ovarian (assay: NCI-60 one-dose screen, 48 h (100 = growth as untreated, 0 = no growth, -100 = all killed)). Settings: 10 µM unless noted.

| SMILES | growth |
| --- | --- |
| C=C1CC2(OC1=O)C(=O)Nc1ccccc12 (configuration not stated) | 37.3% |
| Cc1ccc2c(c1)C(=O)/C(=C/c1ccc(OCC(=O)c3ccccc3)cc1)O2 | 83.9% |
| CCN(C(=O)CN1CCN(c2cc3c(cc2F)c(=O)c(C(=O)O)cn3C2CC2)CC1)c1nc(-c2ccc(OC)cc2)cs1 | 37.2% |
| CS(CCCCN=C=S)=NC(=O)c1c(F)c(F)c(F)c(F)c1F (configuration not stated) | 74.4% |
| Cc1ccccc1CCO | 106% |
| O=C(O)c1c([N+](=O)[O-])cnc2ccccc12 | 107% |
| CC(=O)C1=C(O)C=C2Oc3c(C(=O)/C=C/c4cc(Cl)cc(Cl)c4)c(O)c(C)c(O)c3[C@]2(C)C1=O | 8.73% (active) |
| COc1cc(NC(N)=NCC(C)(C)COc2ccc(C(F)(F)F)cc2)cnc1C#N | 65.8% |
| CC1=CC(=O)CC(C)(C)[C@@]1(O)/C=C/[C@@H](C)O | 106% |
| OC(c1cc(-c2ccccc2)nc2ccc(Cl)cc12)C1CCCCN1 (configuration not stated) | 79% |
| CCC(=O)OCc1cccc(OC)c1 | 94.6% |
| CCCCCCCCCCCCCC(=O)C(C)N (configuration not stated) | 14.3% |
| CC1=C(C)C(=O)OC([C@](C)(O)[C@]2(O)CC[C@@]3(O)[C@@H]4C[C@H]5O[C@]56CC=CC(=O)[C@]6(C)[C@H]4CC[C@]23COC(=O)c2ccc(C)o2)C1 (some centres not stated) | -32.9% (active) |
| C=C1CC[C@@H]2[C@](C)(COC(C)=O)[C@H](OC(C)=O)CC[C@@]2(C)[C@@H]1CC(Nc1ccc(S(=O)(=O)Nc2ccc(Cl)nn2)cc1)C1=CCOC1=O (some centres not stated) | 30.8% |
| CC(C)[C@H]1COC(=O)N1[C@@H]1C(=O)N([C@@H](CCC(=O)N2CCN(C3CCCC3)CC2)C(=O)N[C@@H]2CCCc3ccccc32)[C@@H]1/C=C/c1cccc(Br)c1 | 53.9% |
| Cc1cc(Cl)ccc1Nc1nc(C(F)(F)F)ccc1C(=O)N/N=C/c1ccc(F)cc1 | 5.75% (active) |
| Cn1c(=O)c2[nH]c(C(O)C(O)C(O)C(O)CO)nc2n(C)c1=O (configuration not stated) | 116% |
| C(=N\Nc1ccccn1)/c1ccccn1 | 10.6% |
| COc1cccc(-c2cn3c(ccc4ccccc43)n2)c1 | 61.6% |
| COc1ccc2c(c1)C(=O)/C(=C/c1cccc(OCC(=O)Nc3nc4c(s3)CCCC4)c1)O2 | 8.81% (active) |
| c1ccc(-c2nc(N3CCOCC3)c3c4c(sc3n2)CCCCC4)nc1 | 51% |
| COc1ccc(-c2cn3c(ccc4ccccc43)n2)cc1 | 101% |
| COc1cc(OC)c(/C=C/C(=O)c2c(OC)cc(OC)cc2OC)c(OC)c1 | 47.6% |
| COc1ccc(-c2cc(-c3ccc(N(C)C)cc3)nc(NC(=O)c3ccncc3)n2)cc1 | 122% |

The molecules below were run on SK-OV-3 ovarian in the same assay as above. Settings: 10 µM unless noted.

| SMILES | growth |
| --- | --- |
| O=C1/C(=C/c2ccc(F)cc2)CN(C(=O)CCN2CCC(=NO)CC2)C/C1=C\c1ccc(F)cc1 | -0.984% (active) |
| CC/C=C\C[C@H](O)C/C=C1/C(=O)C=C[C@@H]1C/C=C\CCCC(N)=O | 10.9% |
| CC/C=C\C[C@H](F)C/C=C1/C(=O)C=C[C@@H]1C/C=C\CCCC(=O)OC | 50.3% |
| Nc1nc2c(c3ncccc13)C(c1ccc(Cl)c(Cl)c1)Cc1ncccc1-2 (configuration not stated) | 19.7% |
| Cn1c(=O)c2c(ncn2CC[N+](C)(C)C)n(C)c1=O | 99.4% |
| O=C(O)c1cccc2c1-c1ccccc1C2=O | 103% |
| CCOC(=O)C(C#N)C1CCCCC1 (configuration not stated) | 109% |
| CCCCNP1(NCCCC)=NP(NCCCC)(NCCCC)=NP(NCCCC)(NCCCC)=NP(NCCCC)(NCCCC)=N1 | 7.65% (active) |
| CC(=O)C1=C(O)C=C2Oc3c(C(=O)/C=C/c4cc(C(F)(F)F)cc(C(F)(F)F)c4)c(O)c(C)c(O)c3[C@]2(C)C1=O | -32.9% (active) |
| COc1ccc(OCC(=O)Nc2ccc(-c3nc4ccccc4s3)cc2C)cc1 | 99.5% |
| CCCCCCCCCC(=O)Oc1ccc(/C(=C(/C)c2ccccc2)c2ccc(OCCN3CCCC3)cc2)cc1 | 33.9% |
| COc1cccc(-c2nc3sccn3c2-c2ccnc(NCCCNS(=O)(=O)c3ccc(Cl)cc3)c2)c1 | 75.3% |
| CC/C=C\C[C@H](O)C/C=C1/C(=O)C=C[C@@H]1C/C=C\CCCC(=O)NC | 11.4% |
| COc1cccc(/C=C\C(=O)c2ccccc2)c1 | 107% |
| C=C1CC2(OC1=O)C(=O)Nc1ccccc12 (configuration not stated) | 115% |
| Cc1ccc2c(c1)C(=O)/C(=C/c1ccc(OCC(=O)c3ccccc3)cc1)O2 | 106% |
| CCN(C(=O)CN1CCN(c2cc3c(cc2F)c(=O)c(C(=O)O)cn3C2CC2)CC1)c1nc(-c2ccc(OC)cc2)cs1 | 97.1% |
| CS(CCCCN=C=S)=NC(=O)c1c(F)c(F)c(F)c(F)c1F (configuration not stated) | 91.7% |
| Cc1ccccc1CCO | 98% |

| SMILES | growth |
| --- | --- |
| O=C(O)c1c([N+](=O)[O-])cnc2ccccc12 | 93% |
| CC(=O)C1=C(O)C=C2Oc3c(C(=O)/C=C/c4cc(Cl)cc(Cl)c4)c(O)c(C)c(O)c3[C@]2(C)C1=O | -24.4% (active) |
| COc1cc(NC(N)=NCC(C)(C)COc2ccc(C(F)(F)F)cc2)cnc1C#N | 66.4% |
| CC1=CC(=O)CC(C)(C)[C@@]1(O)/C=C/[C@@H](C)O | 113% |
| OC(c1cc(-c2ccccc2)nc2ccc(Cl)cc12)C1CCCCN1 (configuration not stated) | 89.1% |
| CCC(=O)OCc1cccc(OC)c1 | 103% |
| CCCCCCCCCCCCCC(=O)C(C)N (configuration not stated) | 72.5% |
| CC1=C(C)C(=O)OC([C@](C)(O)[C@]2(O)CC[C@@]3(O)[C@@H]4C[C@H]5O[C@]56CC=CC(=O)[C@]6(C)[C@H]4CC[C@]23COC(=O)c2ccc(C)o2)C1 (some centres not stated) | -51.7% (active) |
| C=C1CC[C@@H]2[C@](C)(COC(C)=O)[C@H](OC(C)=O)CC[C@@]2(C)[C@@H]1CC(Nc1ccc(S(=O)(=O)Nc2ccc(Cl)nn2)cc1)C1=CCOC1=O (some centres not stated) | 86.1% |
| CC(C)[C@H]1COC(=O)N1[C@@H]1C(=O)N([C@@H](CCC(=O)N2CCN(C3CCCC3)CC2)C(=O)N[C@@H]2CCCc3ccccc32)[C@@H]1/C=C/c1cccc(Br)c1 | 52.7% |
| Cc1cc(Cl)ccc1Nc1nc(C(F)(F)F)ccc1C(=O)N/N=C/c1ccc(F)cc1 | 21.3% |
| Cn1c(=O)c2[nH]c(C(O)C(O)C(O)C(O)CO)nc2n(C)c1=O (configuration not stated) | 99.8% |
| C(=N\Nc1ccccn1)/c1ccccn1 | 30.5% |
| COc1cccc(-c2cn3c(ccc4ccccc43)n2)c1 | 45.7% |
| COc1ccc2c(c1)C(=O)/C(=C/c1cccc(OCC(=O)Nc3nc4c(s3)CCCC4)c1)O2 | 119% |
| c1ccc(-c2nc(N3CCOCC3)c3c4c(sc3n2)CCCCC4)nc1 | 32.9% |
| COc1ccc(-c2cn3c(ccc4ccccc43)n2)cc1 | 92.8% |
| COc1cc(OC)c(/C=C/C(=O)c2c(OC)cc(OC)cc2OC)c(OC)c1 | 24.7% |
| COc1ccc(-c2cc(-c3ccc(N(C)C)cc3)nc(NC(=O)c3ccncc3)n2)cc1 | 117% |
